Laboratory results published in ChEMBL document CHEMBL1157539, “Thousands of chemical starting points for antimalarial lead identification” (Nature, 2010).

Columns and labels:
Assay type in all cases: functional
Plasmodium falciparum [1] = test: GSK_TCMDC: Inhibition of Plasmodium falciparum 3D7 in whole red blood cells, using parasite LDH activity as an index of growth. Test compounds present at 2uM
Plasmodium falciparum [2] = test: GSK_TCMDC: Inhibition of Plasmodium falciparum Dd2 in whole red blood cells, using parasite LDH activity as an index of growth. Test compounds present at 2uM
HepG2 = test: GSK_TCMDC: Percent inhibition of human HepG2 cell line. Test compounds present at 10uM.

| SMILES | Inhibition (Plasmodium falciparum [1]) | Inhibition (Plasmodium falciparum [2]) | Inhibition (HepG2) |
| --- | --- | --- | --- |
| COc1ccc(CNC2CCN(C)CC2)cc1-c1ccc(S(=O)(=O)NCC2CCCO2)s1.O=C(O)C(F)(F)F (stereo not given) | 95% | 18% | 18% |
| CCc1cn(CCCOC)c2ccc(C(=O)N[C@@H](Cc3ccccc3)[C@H](O)CNCc3cccc(C(F)(F)F)c3)cc12 | 93% | 78% | 8% |
| COc1ccc2nccc(N3CCC(CCNCc4ccc5c(n4)NC(=O)CO5)CC3)c2c1.Cl | 100% | 50% | 22% |
| CN(C)CCNc1cc(-c2cccnc2)nc(-c2ccncc2)n1 | 100% | 98% | 33% |
| C#CCNC(=O)c1ccc(-c2ccnc(Nc3cccc(CCCN4CCOCC4)c3)n2)s1 | 82% | 45% | 54% |
| Fc1cccc(C=NNc2ccnc3cc(Cl)ccc23)c1 | 99% | 91% | 6% |
| COC(=O)c1cccc(CNCc2cccc(-c3ccc(-c4nc5cc(C(F)(F)F)ccc5[nH]4)cc3)c2)c1.O=C(O)C(F)(F)F | 100% | 83% | 13% |
| COc1cc2nc(N3CCC(CNC(=O)c4cccc5cccnc45)CC3)nc(N)c2cc1OC | 99% | 33% | 34% |
| Cc1ccc(NC(=O)c2ccc3ncccc3c2)cc1OC1CCN(Cc2ccsc2)CC1.O=C(O)C(F)(F)F | 93% | 29% | 21% |
| CN(C)CC(=O)Nc1ccc(Nc2nccc(NCC(O)c3ccccc3)n2)cc1 (stereo not given) | 95% | 2% | 0% |
